# Test results published in ChEMBL document CHEMBL4513216, “Probing the Open Global Health Chemical Diversity Library for Multistage-Active Starting Points for Next-Generation Antimalarials” (ACS Infect Dis, 2020).
# The whole screen tested about 69,000 compounds, of which about 8,600 (12%) showed an effect of 50% or more. Only a selection was taken, and strong results are over-represented in it overall.
# Tested on: Plasmodium berghei
# Assay: Screen against P. berghei liver stage (PbLuc), transformed with Luciferase, at 10uM
# Assay type: functional, HepG2
# Conditions: tested at 10 uM
row,Structure (SMILES),INHIBITION
1,Cc1ccc(CNC(=O)NCc2nccn2C)c(OC(C)(C)C)c1,43.5%
2,COCCNC(=O)c1sc2ccccc2c1C1CCC(CN)CC1 (stereo not drawn),3.48%
3,Cc1cc(C)n(-c2nc(C(=O)NCCN3CCC(C)CC3)cs2)n1,61%
4,Fc1ccc(CNCCn2cccn2)c(F)c1,-13.3%
5,CCCn1c(C)c(CC(=O)NC(C)(C)CO)c2c1CC(C)(C)CC2=O,4.25%
6,CS(=O)(=O)CCC(=O)NC1(c2cccc(C(F)(F)F)c2)CCC1,65.6%
7,CCc1nc(C2CCCN(C(=O)c3ccncc3)C2)no1 (stereo not drawn),-61.4%
8,Cc1nccn1-c1ccc(=O)n(CCNC(=O)c2ccncc2)n1,10.5%
9,COCC1c2nnn(C)c2CCN1C(=O)c1ccc(OC)c(F)c1 (stereo not drawn),44.8%
10,Fc1ccc(N2CCN(CCCc3cn[nH]c3)CC2)cc1,31.6%
11,O=C1CSC(c2ccsc2)c2c(n(C3CCOCC3)[nH]c2=O)N1 (stereo not drawn),67.1%
12,CCC(CC)C(O)CNC(=O)Cc1c[nH]c2ncccc12 (stereo not drawn),2.38%
13,COCCCNC(=O)N1CCN(C(=O)c2nsc3ccc(C)cc23)CC1,15.1%
14,O=C(NC[C@H]1OC[C@@H](NCc2ccccc2)[C@@H]1O)Nc1ccccc1,17.7%
15,Cc1nc(CCNCc2c(C)nn(C)c2N2CCOCC2)cs1,-1%
16,Cn1nc(Cn2cccn2)c2c1CN(Cc1ccsc1)C2,-41.8%
17,C[C@@H](N)C(=O)N1CC2(CCNCC2)c2cc(Cl)ccc21,33.4%
18,CC(C)(C)C(=O)NCC(=O)Nc1cccnc1,45.5%
19,CCn1ccc(C(=O)N2CCCC2(C)c2nc(C)cc(N(C)C)n2)n1 (stereo not drawn),-4.51%
20,Cc1ccc(CN2CC[C@H]3C(=O)N(Cc4cccnc4)CCO[C@H]3C2)o1,33.4%
21,CCC[C@@H]1CN(C(=O)c2ccccc2C(C)=O)C[C@H]1N(C)C,8.92%
22,Cc1cn2c(n1)CCC(NC(=O)c1[nH]ncc1Br)C2 (stereo not drawn),40%
23,COc1cccc(N2CCN(C(C(=O)O)c3ccc(OC)nc3)CC2)c1 (stereo not drawn),65.7%
24,CCOc1ccccc1C(=O)NCCc1ccoc1,32.4%
25,O=C(c1ccon1)N1CCCC(n2cncn2)C1 (stereo not drawn),9.82%
26,CC1CN(C)CCN1C(=O)Nc1nc(-c2ccco2)cs1 (stereo not drawn),14%
27,Cc1nc(CN2CCO[C@@H]3CN(C(=O)CN(C)C)CC[C@@H]3C2)cs1,-9.18%

row,Structure (SMILES),INHIBITION
1,Cn1cccc1C(=O)NCc1cn2c(n1)CN(CC1CCOC1)CC2 (stereo not drawn),58.4%
2,CCc1nnc(Nc2cccc(C3CCN(c4cnccn4)CC3)n2)s1,36.4%
3,CNC(=O)c1cn[nH]c1C1CCN(Cc2ccccc2F)C1 (stereo not drawn),-10.5%
4,O=C(c1ccc(F)c(Br)c1)N1CCCN2CCCC2C1 (stereo not drawn),59.4%
5,O=C1CCNC(=O)N1CC(=O)N1CCC1c1ccc(F)cc1 (stereo not drawn),-14.5%
6,Cc1ccnc(C(=O)N2C[C@@H]3CN(S(C)(=O)=O)CCO[C@@H]3C2)c1,48.2%
7,CC(C(=O)N1CCCN(c2ccccc2C#N)CC1)n1cccn1 (stereo not drawn),-6.44%
8,O=C(c1ccco1)N1CC[C@@H]2[C@H]1CCC(=O)N2c1ccccc1,30.3%
9,COc1cccc2c1N(CC(=O)Nc1ccc(Cl)cn1)CCC2,33.1%
10,CCN(CC)C(=O)Cn1cc(C(=O)NCCCc2scnc2C)nn1,56.3%
11,Cc1cccc(CN2CC[C@H]3CO[C@H](CNC(=O)N(C)C)[C@H]3C2)c1,-4.88%
12,O=C1COc2ccc(S(=O)(=O)NCCC3=CCCCC3)cc2N1,-13.6%
13,Cc1nc(COC[C@H]2CC[C@H]3[C@H](CCN3c3ncccn3)O2)cs1,42.7%
14,COC1COC2(CCN(CC3CC3)CC2)C1 (stereo not drawn),15.8%
15,COc1cccc(S(=O)(=O)CCN2CCn3c(C)nnc3C2)c1,-17%
16,Cc1cc(N2CCC(O)(CN(C)C(=O)CCCN)C2)c2cnccc2n1 (stereo not drawn),-16.8%
17,COCCN(C)C1COC2(CCN(Cc3ccccn3)CC2)C1 (stereo not drawn),25.2%
18,CCNc1ncc(C(=O)NC2CCOCC2)cn1,1.94%
19,c1coc(CNCC2Cn3nncc3CO2)c1 (stereo not drawn),62.9%
20,CC(C)C[C@H](NC(=O)Cc1csc(-c2cccc(Cl)c2)n1)C(=O)O,40.8%
21,O=C(c1sccc1Br)N(Cc1cccnc1)C1CC1,25.2%
22,CN1CCN(C2CCN(CCOc3cccc(Cl)c3)CC2)C1=O,51.1%
23,Cc1nsc(N2CCN(Cc3cccc(F)c3)CC2)n1,57.6%
24,CCc1nc(CCNC(=O)Nc2cc(C(N)=O)ccc2OC)cs1,-10.8%
25,CC(C)NC(=O)CNC(=O)N1CCc2c([nH]c3ccc(Cl)cc23)C1,-22.9%
26,Fc1ccc(C2(c3noc(CCN4CCCCO4)n3)CCOC2)cc1 (stereo not drawn),-23.4%
